# Reference: PubChem BioAssay (NCI)
# Compounds without any hit were thinned out: in the full panel of roughly 83,000, 20% have a hit.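 The endpoint reported here, percent growth, reads 100 for growth as untreated, 0 for no net growth and -100 for all cells dead.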 Unmarked numbers belong to inactive results. Activity calls are given as the source filed them. Rule for the calls: active = growth percent below 10; inactive = the rest.
# Tests used:
# Assay in all cases: NCI-60 one-dose screen, 48 h (100 = growth as untreated, 0 = no growth, -100 = all killed)
# Settings in all cases: 10 µM unless noted
# HCT-15 colon = test system: HCT-15 colon
# HT29 colon = test system: HT29 colon
# SNB-75 CNS = test system: SNB-75 CNS
# SNB-19 CNS = test system: SNB-19 CNS
# U251 CNS = test system: U251 CNS
# PC-3 prostate = test system: PC-3 prostate
# SK-MEL-5 melanoma = test system: SK-MEL-5 melanoma
# LOX IMVI melanoma = test system: LOX IMVI melanoma
# SK-MEL-28 melanoma = test system: SK-MEL-28 melanoma
# SK-MEL-2 melanoma = test system: SK-MEL-2 melanoma
# EKVX NSCLC = test system: EKVX NSCLC
# SN12C renal = test system: SN12C renal
# UO-31 renal = test system: UO-31 renal
# TK-10 renal = test system: TK-10 renal
# ACHN renal = test system: ACHN renal
# CCRF-CEM leukemia = test system: CCRF-CEM leukemia
# MOLT-4 leukemia = test system: MOLT-4 leukemia
# A498 renal = test system: A498 renal
# CAKI-1 renal = test system: CAKI-1 renal
Structure (SMILES),growth (HCT-15 colon),growth (HT29 colon),growth (SNB-75 CNS),growth (SNB-19 CNS),growth (U251 CNS),growth (PC-3 prostate),growth (SK-MEL-5 melanoma),growth (LOX IMVI melanoma),growth (SK-MEL-28 melanoma),growth (SK-MEL-2 melanoma),growth (EKVX NSCLC),growth (SN12C renal),growth (UO-31 renal),growth (TK-10 renal),growth (ACHN renal),growth (CCRF-CEM leukemia),growth (MOLT-4 leukemia),growth (A498 renal),growth (CAKI-1 renal)
Cn1cc(-c2csc(-c3cn(CCN)c4ccc(F)cc34)n2)c2cccnc21,55.9%,74.7%,75.7%,77.7%,81.4%,61.3%,57%,60.4%,98.2%,93.3%,55.9%,76%,58.3%,121%,60.9%,34.3%,12.1%,–,–
CCCCC[C@H]1C/C=C2/C(=O)C(Cl)=C[C@@H]2C/C=C\CCCC(=O)O1,-61.9% (active),-22.6% (active),5.2% (active),-73.4% (active),-91.7% (active),-46.6% (active),-77.5% (active),-85.2% (active),-64.7% (active),-45.4% (active),-69% (active),-26.9% (active),–,-56.7% (active),-84.4% (active),0.514% (active),-2.82% (active),-76.2% (active),–
c1cnc2[nH]cc(-c3csc(-c4cn(CCCN5CCCCC5)c5ccccc45)n3)c2c1,4.45% (active),-55.8% (active),60.2%,39.2%,10.4%,34.9%,-80.1% (active),-67.6% (active),-68.4% (active),93.7%,65.8%,–,43.8%,115%,60.2%,–,-10.6% (active),83.8%,–
Cc1cc(N2CCN(C)CC2)nc(N(CCNc2ccnc3cc(Cl)ccc23)Cc2ccco2)n1,18.1%,5.75% (active),66.3%,36.8%,39.3%,34.8%,-82% (active),-5.64% (active),-72.3% (active),55.8%,57.2%,–,54.8%,105%,54.5%,–,28.8%,–,–
COc1ccc2c(c1)c(-c1nc(-c3cn(C)c4ncccc34)cs1)cn2CCN,58.5%,74.5%,78.2%,80.7%,84.8%,70.2%,60.3%,68.1%,99%,101%,56.5%,76.3%,66.6%,92.4%,–,69%,29.7%,97.4%,–
Cc1cccc(C)c1NC(=O)CSC(=S)N1CCCCC1,105%,103%,96%,111%,105%,97.6%,112%,98.2%,105%,97.6%,97.2%,110%,85.6%,89%,101%,–,87.8%,99.3%,–
NCCn1cc(-c2nc(-c3c[nH]c4ncccc34)cs2)c2cc(Br)ccc21,27.1%,31%,72.7%,79.3%,67.9%,59.9%,85.1%,82.6%,99.4%,101%,64%,78%,62.2%,149%,76.4%,60%,41.8%,–,–
CCCCC[C@H]1C/C=C2/C(=O)C(Cl)=C[C@@H]2C/C=C\CCCC(=O)O[C@@H](CCCCC)C/C=C2/C(=O)C(Cl)=C[C@@H]2C/C=C\CCCC(=O)O1,-24.6% (active),-56% (active),11.9%,-57.8% (active),-78.7% (active),-37.7% (active),-94.4% (active),-74.7% (active),-48.1% (active),-46% (active),5.48% (active),–,-89.9% (active),-20.2% (active),-93% (active),0.433% (active),3.32% (active),-77.4% (active),–
COc1ccc(NC(=S)N/N=C/c2ccccc2SSCCC(=O)OC[C@H]2O[C@H](O)[C@H](O)[C@@H](O)[C@@H]2O)cc1,71.8%,102%,86.3%,72.2%,59.5%,59.9%,71.7%,59.6%,85.3%,78.9%,72.9%,81.2%,81.4%,136%,101%,–,65.4%,–,–
Nc1c(C(=O)Nc2cccc3ccccc23)sc2nc3c(cc12)CCCC3,26.8%,2.73% (active),37.9%,39.2%,25.4%,39.9%,28.2%,38.6%,–,51.5%,66.4%,34.3%,42%,60.6%,44.7%,16.6%,20.7%,0.0449% (active),44.9%
COc1cccc(-c2nn(-c3ccccc3)cc2-c2ccnc(NCCCNS(=O)(=O)c3ccc(Cl)cc3)c2)c1,34.4%,11.3%,71.2%,52.1%,35.5%,25.1%,30.8%,52.3%,–,47.1%,64%,49.3%,22%,52.3%,38.6%,21.4%,14.8%,42.3%,49.1%
O=S(=O)(NCCNc1cc(-c2cn(-c3ccccc3)nc2-c2cccc(O)c2)ccn1)c1ccc(Br)cc1,5.6% (active),4.7% (active),43.7%,41.3%,22.5%,15.6%,11.5%,20%,–,20.7%,34.9%,34.4%,19.8%,46.1%,23.7%,9.77% (active),8.59% (active),53.7%,43.2%
CSc1ccc(N(C)c2nc(C)nc3c2CCC3)cc1,7.62% (active),-9.35% (active),35.1%,38.1%,12.1%,20.1%,-38.2% (active),10.2%,–,24%,52.6%,18.4%,29.3%,56.6%,18.3%,8.07% (active),6.54% (active),-8.39% (active),20.5%
COc1cc2c3c(c4c5ccccc5[nH]c4c2c(OC)c1OC)C(=O)N(O)C3=O,45.8%,52.1%,72.6%,54.5%,28%,43.8%,11.1%,26.3%,–,85.6%,97.1%,46.6%,10%,80.1%,20.6%,18%,1.38% (active),-16.8% (active),36%
Clc1ccc(Cn2cc(-c3nc4ccc(Br)nc4n3Cc3ccc(Cl)cc3)c3cccnc32)cc1,87.2%,96.3%,64.1%,89.2%,94.8%,65.7%,74.3%,85.4%,–,89.2%,77.8%,86.8%,51.7%,112%,75%,78.6%,59.3%,76.4%,82%
O=S(=O)(NCCNc1cc(-c2cn(-c3ccccc3)nc2-c2cccc(O)c2)ccn1)c1cccc(F)c1,5.71% (active),7.47% (active),48.1%,51.5%,32.3%,25.4%,26.9%,36.5%,–,53.1%,46.6%,50.4%,23.5%,56%,36.3%,18.7%,18.5%,57.4%,44.3%
COc1ccc(O)c(-c2cc(-c3ccc(Cl)cc3)c(C#N)c(=O)[nH]2)c1,66.5%,75.7%,62.7%,69.7%,46.6%,55.6%,57.7%,63.2%,–,37.9%,105%,77%,55%,87.3%,78.1%,–,57.8%,79.6%,73.3%
COc1ccc(C2=NN(c3nc(-c4ccc(OC)cc4)c(C#N)c(=O)n3C)C(=O)CC2)cc1,106%,109%,86.5%,96.7%,100%,82.4%,96.3%,101%,–,98.4%,107%,88.8%,85.9%,107%,101%,91%,96.6%,116%,96%
CCCCCCCC(=O)SCC/C=C/[C@@H]1CC(=O)NCc2cccc(n2)CN(Cc2ccc3ccccc3c2)CC(=O)N[C@@H](C(C)C)C(=O)O1,57.8%,14.5%,29.2%,48.9%,35.9%,34.8%,9.24% (active),5.42% (active),–,56.5%,53.9%,57.1%,36.4%,21.6%,34.7%,15.6%,2.35% (active),0.931% (active),35.8%
Cn1c2ccccc2c2c3c(c4c5cccnc5[nH]c4c21)C(=O)N(O)C3=O,67.4%,28.9%,61%,38.1%,21%,42.4%,12.7%,2.63% (active),–,97.5%,85.9%,22.6%,31%,97.4%,17.8%,13.2%,0.301% (active),109%,24%
COc1cc(-c2cc3cc(O)ccc3oc2=O)cc(OC)c1OC,91.4%,103%,65.3%,95.5%,99.3%,85.3%,93.6%,103%,–,92.7%,78.7%,93.6%,66.7%,104%,81.8%,–,94.2%,100%,84.6%
CNC(=O)c1cc(Oc2ccc3nc(NC(=O)Nc4ccc(Cl)cc4)sc3c2)ccn1,84.8%,68.8%,50.6%,59.3%,37.3%,66%,73.3%,51.6%,–,81.1%,53.8%,62.3%,62.5%,62.3%,64.9%,83.2%,85.4%,117%,94.7%
